Experimental data from ChEMBL document CHEMBL1157539, “Thousands of chemical starting points for antimalarial lead identification” (Nature, 2010).

Columns and labels:
Assay type in all cases: functional
[1] = system: Plasmodium falciparum; assay: GSK_TCMDC: Inhibition of Plasmodium falciparum 3D7 in whole red blood cells, using parasite LDH activity as an index of growth. Test compounds present at 2uM
[2] = system: Plasmodium falciparum; assay: GSK_TCMDC: Inhibition of Plasmodium falciparum Dd2 in whole red blood cells, using parasite LDH activity as an index of growth. Test compounds present at 2uM
[3] = system: HepG2; assay: GSK_TCMDC: Percent inhibition of human HepG2 cell line. Test compounds present at 10uM.

| Structure (SMILES) | Inhibition [1] [%] | Inhibition [2] [%] | Inhibition [3] [%] |
| --- | --- | --- | --- |
| Cn1nc(C(=O)N2CCC(c3[nH]ncc3Cc3ccccc3)CC2)c2ccccc2c1=O | 95 | 95 | 5 |
| O=C(N[C@@H](Cc1ccccc1)C(=O)NCc1cccc2ccccc12)c1ccc(O)c(-c2ccc(Cl)c(Cl)c2)c1 | 100 | 97 | 0 |
| CNCCNCc1cccc(-c2ccc(-c3nc4ccccc4[nH]3)cc2)c1.O=C(O)C(F)(F)F | 99 | 27 | 13 |
| COc1cccc2cc(C(=O)N[C@@H](CC(C)C)C(=O)NC(/C=N/NC(=O)c3ccccc3)CCc3ccccc3)oc12 (stereo partly drawn) | 88 | 73 | 8 |
| Cc1nn(C2CCS(=O)(=O)C2)c(C)c1C1Nc2ccccc2C(=O)N1Cc1ccc2c(c1)OCO2 (stereo not drawn) | 98 | 93 | 7 |
| O=C(/C=C/c1ccc(Cl)c(Cl)c1)NCCCCCN1CCC(NC(=O)Nc2ccccc2F)CC1 | 95 | 25 | 14 |
| COc1cc(NC(=O)/C=C/c2cccc3ccoc23)ccc1OCCN(C(C)C)C(C)C.Cl | 90 | 5 | 22 |
| COc1ccc2nccc([C@@H](O)CN3CCC(NCCOc4cccc(C(F)(F)F)c4Cl)CC3)c2c1.O=C(O)C(=O)O | 100 | 98 | 13 |
| O=C(Nc1ccc(N2CCNCC2)cc1)c1ccn2ncc(-c3cccc(Cl)c3)c2n1 | 96 | 53 | 79 |
| Cc1[nH]c(C)c(-c2csc3ccccc23)c(=O)c1Cl | 97 | 75 | 7 |
| CCc1ccc(CN2CCC(NC(=O)c3ccc(-c4ccc(N(C)C)cc4)s3)CC2)cc1.O=C(O)C(F)(F)F | 84 | 44 | 52 |
| Cc1nc(Nc2ccc(F)cc2)nc(N2CCc3ccccc3C2C)c1CO (stereo not drawn) | 100 | 95 | 0 |
| Cc1nc2sccn2c1C(=O)NCCc1ccccc1Cl | 96 | 1 | 6 |
| Cc1ccc(C(=O)Nc2ccc(C)c(OC3CCN(CCC(C)C)C3)c2)cc1.O=C(O)C(F)(F)F (stereo not drawn) | 99 | 53 | 6 |
| Br.Oc1ccc(CCNCCCCCCNCCc2ccc(-c3ccccc3)cc2)cc1O | 100 | 8 | 72 |
| CN1CCc2cc(O)c(NS(=O)(=O)c3ccc(-c4ccc(Cl)cc4)cc3)cc2CC1.Cl | 100 | 3 | 7 |
